High-throughput results from PubChem.
Shown are actives, neighbours in structure and some others; about 0.52% of the full set was active somewhere.
GLS inh = qHTS for Inhibitors of Glutaminase (GLS) | Glutaminase kidney isoform, mitochondrial (Homo sapiens), O94925 | GLS enzymatic activity, qHTS titration | Potency, µM (series often up to 45.5 µM), actives largely listed as inhibitors | 410,000 compounds, 0.21% hits | AID 624170, 2012
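hKGA in 45 mM KH2PO4 pH 8.2, 0.02% Tween-20 with pin-transferred compounds; 1 mM L-glutamine (stock) plus glutamate oxidase/HRP/Amplex Red coupling added. Fluorescence read initially and after 30 min at RT.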
GCN5L2 inh = qHTS Assay for Inhibitors of GCN5L2; Histone acetyltransferase KAT2A (Homo sapiens), Q92830; Potency, µM (top dose mostly 58.9 µM), most hits filed as inhibitors; 390,000 compounds, 0.21% hits; AID 504327, 2011; GCN5L2 HAT assay, ThioGlo1 CoA-SH fluorescence
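Enzyme at 20nM final was mixed with library compounds for 15 min at room temperature. Peptide H3(1-25) at 75uM, acetyl-CoA at 70uM and ThioGlo1 at 50uM were then added. Plates were read immediately and after 20 min (Ex340nm/Em540nm).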
Tb PFK block = qHTS Assay to Find Inhibitors of T. brucei phosphofructokinase | Potency, µM (doses to about 57.5 µM), most hits filed as inhibitors | AID 485367, 2010 | 330,000 compounds, 0.17% hits | ATP-dependent 6-phosphofructokinase (Trypanosoma brucei brucei), O15648 | T. brucei PFK, ADP-Glo luminescence; also: nearly all actives have a fitted effect of over 60% in size
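Compounds were pin-transferred as a titration series up to 57 uM into substrate buffer (0.5 mM F6P, 0.1 mM ATP, pH 8.0), then 1.25 nM PFK was added and reactions ran 45 min before ADP-Glo detection.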
USP2a block = qHTS Assay for Inhibitors of Ubiquitin-specific Protease USP2a Using CHOP2 as the Reporter; Ubiquitin carboxyl-terminal hydrolase 2 (Homo sapiens), O75604; USP2 core, Ub-CHOP2 coupled fluorogenic reporter, 485/531; Potency, µM (titrated, usually from 38.3 µM), actives largely listed as inhibitors; 330,000 compounds, 0.01% hits; AID 463254, 2010
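USP2 core (10nM final) preincubated 30min RT with compound in 20mM Tris-HCl pH 8.0, 2mM CaCl2, 2mM beta-mercaptoethanol, 0.05% CHAPS; 25nM Ub-CHOP2 plus 25nM reporter substrate added, fluorescence (Ex485/Em531) read after 60min.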
PGK inhibitor = qHTS Assay to Find Inhibitors of Phosphoglycerate Kinase; Phosphoglycerate kinase, glycosomal (Trypanosoma brucei brucei), P07378; PGK/GAPDH coupled, Kinase-Glo luminescence, 60 min; Potency, µM (titrated, usually from 57.5 µM), most hits filed as inhibitors; 380,000 compounds, 0.043% hits; also: nearly all actives have a fitted effect of over 60% in size
Target sequence (P07378 whole entry, looked up): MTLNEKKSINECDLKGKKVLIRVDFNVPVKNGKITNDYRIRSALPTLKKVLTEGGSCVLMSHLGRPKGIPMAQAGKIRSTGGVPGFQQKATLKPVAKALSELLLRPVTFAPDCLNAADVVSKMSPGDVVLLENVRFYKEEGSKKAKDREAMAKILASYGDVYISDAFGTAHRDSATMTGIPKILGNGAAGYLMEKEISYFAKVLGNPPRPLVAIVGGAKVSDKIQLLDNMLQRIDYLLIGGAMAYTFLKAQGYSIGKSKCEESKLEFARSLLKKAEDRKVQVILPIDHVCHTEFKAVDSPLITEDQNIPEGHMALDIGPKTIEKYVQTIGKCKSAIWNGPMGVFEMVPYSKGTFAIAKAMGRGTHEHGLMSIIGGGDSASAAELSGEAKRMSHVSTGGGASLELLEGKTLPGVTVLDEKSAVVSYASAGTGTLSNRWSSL
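Recombinant glycosomal PGK reaction used 1,3-bisphosphoglycerate generated in-well by GAPDH (100nM final) in 100mM TEA pH 7.6, 5mM MgCl2, 0.01% Tween-20. After 60 minutes at room temperature, ATP was read by Kinase-Glo Plus luminescence end-point.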
Hits are given with their value; . = inactive; ? = inconclusive; / = no result shown. Calls follow the shape of the dose curve; as a rule, active = well fitted curve in the direction sought with a large enough effect; inconclusive = small, poorly fitted or top-dose-only effect, or another doubt; inactive = no such curve, though single readings can be large; an effect the other way counts as inactive or inconclusive.

SMILES | GLS inh | GCN5L2 inh | Tb PFK block | USP2a block | PGK inhibitor
CCCCC(=O)Nc1ccc(C2C(=O)c3ccccc3C2=O)cc1 | 17.8µM | / | / | / | .
Cc1cc(C)c(S(=O)(=O)c2ccccc2C)c(Cl)n1 | 12.6µM | . | . | . | .
Cc1cc(/C=C2/C(=N)N3C(=NC2=O)SN=C3S(C)(=O)=O)c(C)n1-c1ccccc1F | . | 22µM | . | . | .
N#C/C(=C\c1ccc(-c2cc(Cl)ccc2Cl)o1)C(=O)Nc1cccc2ncccc12 | / | . | / | / | /
C[N+]1(Cc2ccccc2)CCC(C(=O)OCC2CCCC2)CC1 (stereo not drawn) | / | . | / | / | /
CSc1ccc(CCNc2ncnc3onc(C)c23)cc1 | . | . | / | / | .
Cc1cccc(-n2c(C)nc3cc(C(=O)NC4CCCCCC4)ccc32)c1 | . | . | / | / | .
CC(C)(C)c1ccc(-c2nc(SCC(=O)Nc3ccc(Cl)cc3)[nH]c(=O)c2C#N)cc1 | . | 35µM | / | / | .
O=C(N/N=C\c1ccc(-c2ccccc2[N+](=O)[O-])o1)C1COc2cc3ccccc3cc2O1 (stereo not drawn) | . | 22.4µM | . | . | .
CSc1ncc(CN2CCN(C3CCCCC3)C(CCO)C2)cn1 (stereo not drawn) | . | 14µM | . | . | .
O=c1c(-c2ccc3c(c2)OCCO3)coc2cc(O)cc(O)c12 | . | ? | . | . | .
Cc1ccc(OCC(=O)Nc2ccc3nc(SCC(=O)N(C)c4ccccc4)sc3c2)cc1 | . | . | / | / | .
CO[C@]1(NC(=O)Cc2cccs2)C(=O)N2C(C(=O)O)=CC(COC(N)=O)S[C@H]21 (stereo partly drawn) | . | / | / | / | /
O=S(=O)(O)c1cc(N=C=S)ccc1/C=C/c1ccc(N=C=S)cc1S(=O)(=O)O | / | . | / | / | /
C[C@H](/C=C/[C@H](C)C(C)(C)O)[C@H]1CC[C@H]2/C(=C/C=C3C[C@@H](O)C[C@H](O)C3)CCC[C@]12C | . | / | / | / | /
S=c1nc(-c2ccccc2)[nH]n1-c1ccccc1 | ? | 13µM | . | . | .
Cc1ccc(C)n1-c1c(C(=O)NCCCN2CCN(c3ccc(F)cc3)CC2)sc2ncccc12 | . | . | / | / | .
O=C(N/N=C/c1cn(Cc2cccc(F)c2)c2ccccc12)c1cc(O)cc(O)c1 | 2.51µM | . | ? | . | 4.47µM
Cc1nc2nncn2c(NCc2ccc(Cl)cc2)c1C | . | . | / | / | .
CCc1ccc(NCc2cc3cc4c(cc3n(CC(=O)Nc3ccccc3C)c2=O)OCCO4)cc1 | 11µM | . | / | / | .
COc1ccc(CCN(C)CCC(=O)Nc2cc(C)ccc2C)cc1OC | . | 1.6µM | . | . | .
O=C(Nc1ccc(O)c(-c2nc3ccccc3o2)c1)C1(c2ccc([N+](=O)[O-])cc2)CCCC1 | . | . | . | . | .
O=C(O)c1ccccc1C(=O)Nc1n[nH]c(=S)s1 | ? | 17.8µM | ? | . | .
Nc1ccc(/C=C/c2ccc(N)cc2S(=O)(=O)O)c(S(=O)(=O)O)c1 | 11µM | 13µM | / | / | /
COc1ccc(-c2nc3c(C#N)c[nH]n3c2NC2CCCC2)c(OC)c1 | 13µM | . | / | / | .
SMILES | GLS inh | GCN5L2 inh | Tb PFK block | USP2a block | PGK inhibitor
COc1ccc(-n2sc3ccccc3c2=O)cc1 | ? | / | / | / | .
CC1CCN(S(=O)(=O)c2ccc(NC(=O)C3CCCCC3C(=O)O)cc2)CC1 (stereo not drawn) | 11µM | / | / | / | .
Cc1ccc(S(=O)(=O)c2c(C)cc(C)nc2Cl)c(C)c1 | 12.6µM | . | . | . | .
CCCn1c(=O)c2sccc2n2c(CCCC(=O)Nc3cccc(CC)c3)nnc12 | . | . | / | / | .
COc1ccc(/C=C(\C#N)c2nc3ccc(C)cc3[nH]2)cc1Oc1ccc(C(F)(F)F)cc1[N+](=O)[O-] | . | 2.82µM | . | . | .
CCc1ccc(NCc2cc3cc4c(cc3n(CC(=O)Nc3ccc(Cl)cc3)c2=O)OCO4)cc1 | 13µM | . | / | / | .
COCCN=c1scc(-c2ccco2)n1/N=C/c1ccc(O)c(O)c1O | . | 20µM | . | . | .
O=C(CCCN1C(=O)/C(=C\c2ccco2)SC1=S)Nc1ccc(O)cc1C(=O)O | ? | 10µM | . | ? | ?
Cn1ncc(S(=O)(=O)Cc2ccccc2)c(Cl)c1=O | 11.2µM | ? | . | . | .
Cc1ccc(C)n1/N=C1/NC(=O)CS1 | 10µM | . | . | . | ?
Cc1ccc(CCNC(=O)c2ccc3c(c2)c(C)c(C)n3Cc2ccccc2)cc1 | . | . | / | / | .
COc1cc2cc(CNc3ccc(C)cc3)c(=O)n(CC(=O)Nc3ccc(F)cc3F)c2cc1OC | ? | . | / | / | .
Cc1cc(=O)oc2c3c(cc(OCC(=O)N4CCC(C(=O)O)CC4)c12)OC(C)(C)CC3 | . | 18µM | . | . | .
O=C(CN1C(=O)/C(=C/c2ccco2)SC1=S)Nc1ccc(C(=O)O)c(O)c1 | 22µM | ? | . | . | 28µM
O=C(NN1C(=O)/C(=C/C=C/c2ccco2)SC1=S)c1ccncc1 | 7.94µM | . | ? | ? | 14.1µM
CC(=O)Nc1ccc2sn(-c3ccccc3)c(=O)c2c1 | 6.31µM | / | / | / | .
O=C(/C=C/c1ccco1)Nc1cccc(C(=O)Nc2ccccc2C(=O)O)c1 | ? | . | . | . | 32µM
Cn1ncc(SCc2ccccc2)c(Cl)c1=O | . | . | . | . | .
CN1C(CSCC(F)(F)F)Nc2cc(Cl)c(S(N)(=O)=O)cc2S1(=O)=O (stereo not drawn) | . | / | / | / | /
CCc1ccc(S(=O)(=O)/N=C2\C=C(Nc3ccc(O)cc3)C(=O)c3ccccc32)cc1 | 4.47µM | . | . | . | ?
C/C(=N\Nc1ccc(C(=O)c2c(C)cc3ccccn23)cc1[N+](=O)[O-])c1ccc(O)cc1 | . | . | . | . | .
CC1(C)CC2C1CC[C@]1(C)CCC3C(C(=O)O)CC(=O)O[C@]32C1 (stereo partly drawn) | / | 7.9µM | / | / | /
CC(c1ccc(Cl)cc1)n1c(-c2ccc3ccccc3n2)n[nH]c1=S (stereo not drawn) | ? | . | . | . | .
COc1ccc(NC(=O)c2cc3c(COC(C)=O)cnc(C)c3oc2=Nc2cccc(C(=O)O)c2)c(OC)c1 | 10µM | . | . | . | .
